Measurements published in PubChem BioAssay AID687001 (Broad Institute, 2013).
Potency and affinity values are given separately. Active and inactive are the calls of the source.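 Rule for the calls: active = signal-lowering compounds whose fitted half-maximal concentration is at or below twice the top tested dose in every run; inconclusive = runs disagree, flat 30 to 70% inhibition, or poor curve fit; inactive = the rest.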

These compounds were tested against Protein S100-A4 (Homo sapiens) (UniProt P26447) (assay: human S100A4 peptide interaction inhibition curves – biochemical, fluorescence polarization, cherry-picked hits, dose response (AID 687001;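 note: 0% = DMSO neutral control wells and -100% = TFP positive control wells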)). Conditions: FP, S100A4/TAMRA-myosin IIA peptide binding; series mostly up to 11 µM; activity change, negative = inhibition: at the top concentration.
Chain of Protein S100-A4 (Homo sapiens) (P26447 whole entry, looked up): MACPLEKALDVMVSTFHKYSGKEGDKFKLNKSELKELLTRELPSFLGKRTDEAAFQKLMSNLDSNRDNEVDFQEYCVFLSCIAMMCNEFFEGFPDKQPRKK

Activity change, negative = inhibition, inactive:
Cc1ccccc1S(=O)(=O)NCC[C@H]1CC[C@H](NC(=O)C2CCC2)[C@H](CO)O1 4.41%, CC(C)(C)C1CCSC2=NCCC[C@]2(c2ccccc2)C1 (some centres undefined) 1.02%, COc1ccccc1-c1noc2c1C(=O)N(Cc1cn(-c3ccc(Cl)cc3)nn1)CC2 -3.34%, CC(=O)Nc1ccc2nsnc2c1 -2.33%, CC(=O)N1CC(C)Oc2ccc(S(=O)(=O)NC(CC(=O)O)c3ccccc3)cc21 (centres undefined) -3.48%, Cc1ccc(CNc2cnccn2)s1 1.38%, C[C@H]1CN([C@@H](C)CO)S(=O)(=O)c2ccc(C3=CCCCC3)cc2O[C@H]1CN(C)Cc1ccccc1 2.21%, C[C@@H]1CCCCO[C@@H](CN(C)C(=O)Cc2ccccc2)[C@H](C)CN([C@@H](C)CO)C(=O)c2cc(NC(=O)Nc3ccc4c(c3)OCO4)ccc2O1 5.09%, CS(=O)(=O)N(CCc1ccccc1)CC(=O)N1CCCCCC1 -5.34%, C[C@@H]1CCCCO[C@H](CN(C)S(=O)(=O)c2ccc(Cl)cc2)[C@@H](C)CN([C@@H](C)CO)C(=O)c2cc(NS(=O)(=O)c3ccc(F)cc3)ccc2O1 19.7%, O=C(Nc1ccccc1F)N1C[C@@H]2[C@H](c3ccccc31)[C@@H](CO)N2C(=O)C1CCCC1 2.82%, Cc1cc2cc(CNC(=O)c3ccc(S(=O)(=O)N4CCCC4)cc3)ccc2n1C 4.75%, CCC1CN(C(=O)N2CCC(C(=O)NCCc3ccc(OC)c(OC)c3)CC2)c2ccccc2O1 (centres undefined) -1.87%, C[C@@H]1CN([C@H](C)CO)C(=O)c2c(c3ccccc3n2C)-c2ccccc2CO[C@H]1CN(C)S(=O)(=O)c1ccccc1 8.35%
